Sampled rows, rich in hits. Any-hit rate of the full collection: about 4.8%.
SMARCA2 activ = SMARCA2 (BRM) function activators, primary screen, cell-based, luminescence, high throughput; MG213 cells, MMTV-luciferase reporter, dexamethasone, overnight; activation, % at 9.1 µM; 370,000 compounds, 1% hits; AID 652017, 2013; in the data active means activation above about 7.8%;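 further: 0% = vehicle wells and 100% = reference activator wells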
hgDAF-12 ag = H. glycines DAF-12 receptor agonists, primary screen, cell-based, luminescence, HEK293, GAL4 fusion, UAS-luciferase; HEK293 GAL4-hgDAF12 UAS-luciferase reporter, agonist luminescence; normalized to butyrate control; AID 687014, 2013; activation, % at 6.8 µM; Nuclear hormone receptor DAF-12 (Heterodera glycines), GAL4 fusion; 370,000 compounds, 1.8% hits;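 active means activation above a cutoff set at the mean of all screened compounds plus 3 SD, cut at about 10% in these data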;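 further: 0% = DMSO wells and 100% = sodium butyrate wells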
DAX1 inh-1 = DAX1 (NR0B1) inhibitors on StAR promoter, primary screen, cell-based, luminescence, SF-1 (NR5A1), full-length DAX-1; HEK293T StAR-luciferase reporter, SF-1/DAX-1 repression relief; inhibition, % at 6.8 µM; 370,000 compounds, 1.1% hits;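 active means inhibition above the mean over all tested compounds plus 3 SD, cut at about 3.6% in these data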;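 further: 0% = DAX-1 cells with DMSO and 100% = cells lacking DAX-1 with DMSO; higher inhibition means more luminescence from relief of DAX-1 repression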
hcDAF-12 act = H. contortus DAF-12 nuclear receptor activators, primary screen, cell-based, luminescence, HEK293, lit1-tk-luc reporter; HEK293 hcDAF-12 lit1-tk-luc reporter; 0% DMSO, 100% Δ7-dafachronic acid; activation, % at 6.8 µM; 370,000 compounds, 1.4% hits; AID 652067, 2013;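 active means activation above the mean of all tested compounds plus 3 SD, cut at about 5.5% in these data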;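 further: 100% = response to 3 µM Δ7-dafachronic acid high control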
ssDAF-12 act = S. stercoralis DAF-12 nuclear receptor activators, primary screen, cell-based, luminescence, HEK293, GRIP1 co-expression, lit1-tk-luc; Nuclear hormone receptor DAF-12 (Strongyloides stercoralis); HEK293 ssDAF-12/GRIP1 lit1-tk-luc reporter; % of 3 µM dafachronic acid response; activation, % at 6.8 µM; 370,000 compounds, 1% hits;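 active means activation above the mean over all tested compounds plus 3 SD, cut at about 0.9% in these data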;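 further: 0% = DMSO-only wells and 100% = 3 µM delta7-dafachronic acid wells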
DAX1 inh-2 = DAX1 (NR0B1) inhibitors, primary screen, cell-based, HEK293, Gal4-DAX1, luciferase luminescence; HEK293 Gal4-DAX1 luciferase reporter; inhibition, % at 6.75 µM; 340,000 compounds, 0.99% hits; AID 504766, 2011;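 active means inhibition above the mean over all tested compounds plus 3 SD, cut at about 4.2% in these data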;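 further: 0% = DAX1-transfected cells with DMSO and 100% = empty-vector control cells with DMSO; inhibition shows as a rise in luminescence from relieved DAX1 repression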
Target sequence (P51843 207-470 limits assumed): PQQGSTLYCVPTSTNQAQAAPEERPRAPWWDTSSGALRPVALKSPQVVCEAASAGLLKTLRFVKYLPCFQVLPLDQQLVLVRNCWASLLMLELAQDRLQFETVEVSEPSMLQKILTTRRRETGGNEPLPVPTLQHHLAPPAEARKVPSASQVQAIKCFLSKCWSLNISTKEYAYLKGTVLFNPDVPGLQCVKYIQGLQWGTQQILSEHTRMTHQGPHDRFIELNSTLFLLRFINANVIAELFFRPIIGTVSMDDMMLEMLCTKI
DAX1 conf = DAX1 (NR0B1) inhibitors relieving SF-1 repression, confirmation, cell-based, luminescence, HEK293T, full-length DAX-1, SF-1 activated StAR promoter | shares compounds with DAX1 inh-1 | 2,400 compounds, 87% hits | inhibition, % at 6.8 µM | HEK293T StAR-promoter luciferase reporter, SF-1/DAX-1 repression;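 active means inhibition above the average of every tested compound plus 3 SD, cut at about 3.8% in these data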;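 further: 0% = DAX-1 cells with DMSO and 100% = no DAX-1 control cells with DMSO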
Target sequence (P51843 whole entry, looked up): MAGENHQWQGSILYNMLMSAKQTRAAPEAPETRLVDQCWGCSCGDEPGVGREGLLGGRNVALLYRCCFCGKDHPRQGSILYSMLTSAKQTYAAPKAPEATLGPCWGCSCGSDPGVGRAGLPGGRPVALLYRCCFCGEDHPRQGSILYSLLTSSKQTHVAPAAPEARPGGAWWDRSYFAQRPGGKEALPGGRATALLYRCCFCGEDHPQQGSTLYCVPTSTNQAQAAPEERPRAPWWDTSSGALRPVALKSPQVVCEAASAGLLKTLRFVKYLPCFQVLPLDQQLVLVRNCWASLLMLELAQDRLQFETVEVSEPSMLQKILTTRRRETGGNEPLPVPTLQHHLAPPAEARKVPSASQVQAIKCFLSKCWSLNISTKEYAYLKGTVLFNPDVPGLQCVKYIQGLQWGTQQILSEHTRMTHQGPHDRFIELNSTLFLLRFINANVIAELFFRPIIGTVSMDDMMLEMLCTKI
SF1 AF2mut Luc = StAR reporter signal changes without DAX1, counter-screen for DAX1 inhibitor project, cell-based, luminescence, AF-2 mutant SF-1, transactivation. shares compounds with DAX1 inh-1. HEK293 StAR-luciferase, SF-1 AF2 mutant. inhibition, % at 6.8 µM. 2,400 compounds, 78% hits. AID 652136, 2013;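 active means inhibition above the mean of all tested compounds plus 3 SD, cut at about 3% in these data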;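 further: 0% = DAX-1 transfected cells with DMSO and 100% = cells without DAX-1 with DMSO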
* marks the source's active call; other numbers are inactive results; / = no result given.

SMILES | SMARCA2 activ | hgDAF-12 ag | DAX1 inh-1 | hcDAF-12 act | ssDAF-12 act | DAX1 inh-2 | DAX1 conf | SF1 AF2mut Luc
O=C(NCC(=O)N1CCCCC1)c1sc2ccccc2c1Cl | 2.6 | 8.3 | 5.8* | 0.6 | 0.0 | 2.2 | 5.5* | 3.4*
CCc1nc(SCC(=O)Nc2nnc(CC)s2)c2c(C)c(C)sc2n1 | -1.0 | -3.8 | -0.2 | 1.4 | -1.5 | -0.9 | / | /
C[C@@H]1CN([C@H](C)CO)C(=O)CCCn2nncc2CO[C@@H]1CN(C)S(=O)(=O)c1ccc2c(c1)OCCCO2 | -0.8 | 2.7 | 4.8* | 1.9 | -1.1 | 0.8 | 2.2 | 2.3
COc1ccccc1CNC(=O)Cc1ccc(OC)c(OC)c1 | -0.7 | 1.1 | -0.3 | 3.4 | 0.8 | 0.0 | / | /
CC(=O)Nc1cccc(C(=O)OCC(=O)c2ccccc2Cl)c1 | 1.1 | 9.8 | 5.1* | 4.5 | -0.4 | 2.8 | 7.3* | 5.6*
O=C(Nc1ccc(F)cc1)Nc1ccc2c(c1)CCC2 | 3.4 | 6.9 | 5.2* | -0.4 | 0.1 | 1.9 | 4.2* | 3.1*
COc1cc(OC)cc(C(=O)Nc2ccc3nc4n(c(=O)c3c2)CCCCC4)c1 | 1.7 | 1.1 | 6.0* | -1.5 | -1.4 | -0.4 | 3.2 | 2.3
CCCCNC(=S)N/N=C1\C(=O)c2cccc3cccc1c23 | -2.2 | 0.3 | 0.5 | -0.5 | -1.2 | -0.5 | / | /
COCCNC(=O)CN1CCOc2ccccc21 | -1.9 | 2.1 | 0.0 | 1.8 | -1.4 | 0.2 | / | /
Cc1ccc2nc(NC(=O)COC(=O)c3cccnc3)sc2c1 | 1.1 | 12.0* | 5.6* | 3.9 | -0.7 | 1.4 | 4.0* | 2.8
O=C(NN=C1CCC(=NNC(=O)c2ccccn2)CC1)c1ccccn1 | 11.3* | 16.9* | 5.7* | 5.5 | 0.5 | 0.2 | 1.2 | 0.7
O=C(c1cnn(-c2ccccc2)c1)c1cc(F)ccc1O | 3.2 | 7.0 | 1.1 | 3.5 | -0.3 | 2.9 | / | /
C(=NNc1ccc2ccccc2n1)c1ccccn1 | 4.2 | 11.4* | 4.8* | 5.9* | 0.2 | / | -8.7 | -10.8
O=C(NCC1CCCO1)c1cc2ccccc2cc1O (stereo unspecified) | 1.4 | 5.6 | 5.0* | 2.2 | 0.2 | 3.5 | 6.1* | 4.3*
O=C(NC(Cc1c[nH]c2ccccc12)C(=O)O)c1ccc(Br)cc1 (stereo unspecified) | -2.1 | -2.1 | -0.2 | 2.5 | -0.5 | 0.4 | / | /
COc1ccccc1C(=O)Nc1ccc2nc3n(c(=O)c2c1)CCCC3 | 0.0 | -0.1 | -0.2 | -0.9 | -1.0 | -0.8 | / | /
Cc1cc(=O)nc2c3ccccc3n(CC(=O)NC3CCCCC3)n12 | 0.0 | 0.6 | -0.2 | 4.7 | -0.4 | 0.7 | / | /
CC1CC(C)CN(C(=O)CNC(=O)Cn2ccc3ccccc3c2=O)C1 (stereo unspecified) | 0.3 | -2.6 | 0.5 | -0.2 | -1.2 | 0.1 | / | /
O=C(CNC(=O)c1cn2ccccc2n1)Nc1ccc(F)c(F)c1 | 6.0 | 8.7 | 6.2* | 2.4 | 0.2 | 3.1 | 8.5* | 5.7*
Cc1cc(Cl)ccc1OCc1cn2cccnc2n1 | 5.7 | 10.7* | 8.0* | 2.3 | -1.3 | 1.4 | 8.3* | 4.0*
CC(=O)Nc1c(Br)cc2c(c1Br)C(=O)c1ccccc1-2 | 0.8 | -3.8 | -0.2 | 4.1 | -0.2 | 0.8 | / | /
Cc1cc(C)c2nc(SCC(=O)N3CC(=O)Nc4ccccc43)c(C#N)cc2c1 | 3.3 | -1.9 | 4.8* | -1.8 | -0.6 | -1.5 | 10.5* | -7.5
Cc1ccc2nc(SCC(=O)c3ccccc3)nc(=O)n2c1 | 7.3 | 12.3* | 8.3* | 3.9 | 0.1 | 2.5 | 9.2* | 5.3*
COc1ccc(-c2sc3ccccc3c2-c2ccc(OC)cc2F)cc1 | 2.0 | 3.2 | 5.3* | 1.6 | -1.2 | / | 1.3 | 1.6
CC(C)C[C@@H](CN)NC(=O)c1nc[nH]c1C(=O)N[C@@H](Cc1c[nH]c2ccccc12)C(=O)CNC[C@H](C)NC(=O)c1nc[nH]c1C(=O)N[C@@H](C)C(=O)O | 2.1 | 0.0 | 0.2 | 2.2 | -0.8 | -0.9 | / | /
SMILES | SMARCA2 activ | hgDAF-12 ag | DAX1 inh-1 | hcDAF-12 act | ssDAF-12 act | DAX1 inh-2 | DAX1 conf | SF1 AF2mut Luc
Cc1ccc(NC(=O)CN(C)C(=O)COC(=O)/C=C/c2cccs2)cc1 | 3.6 | -0.2 | 2.5 | -0.7 | -0.7 | -0.7 | / | /
COc1ccc(OC)c(CN2CCN(C(=O)CN3C(=O)NC4(CCCC4)C3=O)CC2)c1 | -0.8 | -0.1 | 4.9* | -0.8 | -1.3 | -0.3 | -2.2 | -0.1
CC1CCC(NC(=O)c2cc3ccccc3cc2O)CC1 (stereo unspecified) | 2.8 | 10.2 | 8.0* | 1.5 | -0.2 | 1.5 | 10.5* | 6.7*
O=C(O)/C=C/C(=O)Nc1ccccc1-c1ccccc1NC(=O)/C=C/C(=O)O | -1.8 | 1.2 | -0.2 | -2.1 | -1.5 | -1.5 | / | /
CCCn1nnnc1SCC(=O)N1CCCc2ccccc21 | -0.4 | 0.1 | -0.2 | 0.3 | -0.7 | -0.5 | / | /
CC(C)n1c(=O)c2ccccc2n1C(=O)c1ccccc1 | 2.4 | -1.0 | -1.0 | -1.1 | -0.3 | / | / | /
Cc1ccnc(NC(=O)CNC(=O)c2sc3ccccc3c2Cl)c1 | 1.5 | 9.6 | 10.0* | 4.9 | 0.0 | 1.4 | 11.2* | 7.2*
COc1cccc(OCc2nc3ccccc3[nH]2)c1 | 2.5 | 9.8 | 5.5* | 2.8 | -0.1 | 2.3 | 6.3* | 7.0*
Cc1ccc(C)c(OCc2cc(C(=O)N3CCN(C(=O)c4ccco4)CC3)no2)c1 | 3.9 | 8.2 | 6.4* | 4.2 | -0.3 | 0.8 | 6.2* | 4.1*
CN1CCN(c2ccc(-c3cc(NC=O)c4ncc(-c5ccc(F)c(Cl)c5)n4c3)cc2)CC1 | 2.3 | 6.4 | -0.3 | 2.9 | -0.1 | / | / | /
Cc1csc(NC(=O)c2ccccc2O)n1 | 1.8 | 3.7 | 0.5 | -0.2 | -0.1 | 0.5 | / | /
COc1cccc(-c2cn3nc4c(nc3n2)CCCC4)c1 | / | / | / | / | / | -1.5 | / | /
